# Source: PubChem (several laboratories)
# Peg3 promoter – Peg3 promoter activity inhibition | HeLa PEG-Prom luciferase reporter, luminescence, overnight | inhibition, % at 20 µM | hit rate 1.7% among 360,000 | AID 588405;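 active means inhibition of at least 50% at 20 µM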
# TRPM1 prom inh – reduces MITF-dependent TRPM1 promoter luciferase signal; hit rate 0.83% among 330,000; inhibition, % at 12.5 µM; SK-MEL-5 TRPM1 promoter luciferase, 24 h; AID 488899;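 active means mean inhibition across replicates of 60% or more, whatever share of single replicates reaches that level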
# CF NFkB inh – blocks PAF-induced NF-kB reporter in cystic fibrosis cells; KKLEB NF-kB-GFP reporter, GFP fluorescence overnight; inhibition, % at 5 µM; hit rate 0.86% among 360,000; AID 588850;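 active means at least 50% inhibition at 5 µM, scaled per plate between neutral and stimulator controls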;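 further: PAF is a Pseudomonas aeruginosa culture filtrate used as stimulus; plate controls were PAF-stimulated DMSO wells for no effect and unstimulated DMSO wells for full effect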
# ABHD5 PLIN5 PPI – inhibitors of human ABHD5-perilipin-5 interaction | Q00G26+Q8WTS1 | Split G. princeps luciferase complementation, luminescence, 4 h | inhibition, % at 4 µM | hit rate 0.78% among 360,000;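 active means inhibition above the mean inhibition across every tested compound plus 3 SD, cut at about 22% in these data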;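 further: 0% = DMSO only wells and the 100% control is not disclosed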
# Target sequence (Q00G26 whole entry, looked up): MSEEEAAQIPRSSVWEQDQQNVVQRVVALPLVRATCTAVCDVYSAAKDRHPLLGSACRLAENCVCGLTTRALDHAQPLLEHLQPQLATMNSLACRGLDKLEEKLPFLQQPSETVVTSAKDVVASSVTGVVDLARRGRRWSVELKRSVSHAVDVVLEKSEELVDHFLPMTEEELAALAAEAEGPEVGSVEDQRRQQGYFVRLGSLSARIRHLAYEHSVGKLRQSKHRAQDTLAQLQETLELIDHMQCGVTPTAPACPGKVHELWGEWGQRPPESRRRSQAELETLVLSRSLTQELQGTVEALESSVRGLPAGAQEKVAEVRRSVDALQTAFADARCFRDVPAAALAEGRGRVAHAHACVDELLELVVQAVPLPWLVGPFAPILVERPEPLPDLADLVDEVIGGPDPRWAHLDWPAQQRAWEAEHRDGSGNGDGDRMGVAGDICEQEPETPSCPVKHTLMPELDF
# Target sequence (Q8WTS1 whole entry, looked up): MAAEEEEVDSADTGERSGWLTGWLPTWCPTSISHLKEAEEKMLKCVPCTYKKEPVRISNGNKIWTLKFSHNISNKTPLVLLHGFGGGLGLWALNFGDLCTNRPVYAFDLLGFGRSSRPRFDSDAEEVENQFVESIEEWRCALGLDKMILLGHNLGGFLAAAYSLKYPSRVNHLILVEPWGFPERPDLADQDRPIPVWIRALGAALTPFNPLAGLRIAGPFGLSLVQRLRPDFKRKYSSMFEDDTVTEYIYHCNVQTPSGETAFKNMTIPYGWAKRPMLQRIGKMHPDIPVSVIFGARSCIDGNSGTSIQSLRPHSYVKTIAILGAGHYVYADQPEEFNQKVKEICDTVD
# HIF-2a inh – inhibitors of HIF-2a; 786-0 RCC cells HIF-2a reporter, luciferase luminescence, overnight; inhibition, % at 18.8 µM; hit rate 0.72% among 360,000;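 active means inhibition of the luminescence signal of 40% or more relative to plate controls, in a single-dose primary screen at 18.75 µM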
# KKLEB cytotox – counter-screen for CF NF-kB inhibitors: cytotoxicity | activity change (cytotoxicity), % at 5 µM | KKLEB CF airway cells viability, ATPlite luminescence, overnight; active compounds read low; cells stimulated with P. aeruginosa culture filtrate | hit rate 0.36% among 360,000;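 active means corrected activity change at or below -50% at 5 µM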
# Active calls of the source: *; x = no result given. Rows were chosen to be rich in hits. Some 3.1% of all compounds tested hit in one or more screens of this group.
SMILES,Peg3 promoter,TRPM1 prom inh,CF NFkB inh,ABHD5 PLIN5 PPI,HIF-2a inh,KKLEB cytotox
CCOc1ccc(C)cc1-n1nc2ccccc2n1,-28.9,-33.3,1.5,-3.6,-9.2,2.3
O=C(COC(=O)CC1CCCCC1)Nc1c(Cl)cccc1Cl,4.2,-4.3,17.3,7.8,8.4,12.0
OC(CNCCc1ccc(C(F)(F)F)cc1)COc1cccc2ccccc12 (centres undefined),90.3*,9.8,10.3,8.3,20.7,-10.1
CC(=O)C1=C(C)N2CCN=C2S1,9.8,-6.1,-0.2,7.9,19.6,9.4
CCCCCCCCCc1conc1C(=O)CP(=O)(OC)OC,x,x,x,1.2,-2.4,x
CCOC(=O)N1CCN(C(=O)c2ccc(Cn3c(=S)[nH]c4ccc(Br)cc4c3=O)cc2)CC1,30.5,71.1*,-3.4,1.0,1.3,6.4
CC(=O)O[C@]1(C(C)=O)CC[C@H]2[C@@H]3C[C@H](C)C4=CC(=O)CC[C@]4(C)[C@H]3CC[C@@]21C,-21.1,-0.1,53.1*,6.0,12.3,21.2
CCOC(=O)C1=C(CC)Nc2ccccc2N=C1NC(=O)CCNC(C)=O,3.2,-17.1,16.2,8.2,11.6,-2.8
CC1CCN(CCc2nc3cc(NC(=O)COc4ccc([N+](=O)[O-])cc4)ccc3n2C)CC1,5.2,-3.6,21.0,14.4,-3.6,-16.1
CCC1Nc2ncnc(N3CCCCC3)c2N(Cc2ccccc2)C1=O (centres undefined),20.1,0.0,3.9,1.1,16.2,5.2
Cc1cc2ccccn2c1C(C[N+](=O)[O-])c1ccc(N(C)C)cc1 (centres undefined),-2.2,14.9,-23.0,23.1*,-16.6,10.3
CC(=O)Nc1ccc(NCc2cccs2)cc1,-13.3,-22.0,3.9,4.7,-15.3,-0.8
COc1ccc(/C=C/c2c([N+](=O)[O-])c(=O)n(C)c(=O)n2C)cc1OC,0.1,0.9,16.7,-6.0,11.8,-0.4
Oc1ccc(C[C@H]2CNC(=S)N2C[C@H]2CCCN2C[C@H](Cc2ccccc2)N2C[C@H](Cc3ccc(O)cc3)N(CC3CCCCCC3)C2=S)cc1,75.7*,x,44.8,4.0,-17.1,-21.2
O=C(Nc1ccc(N2CCOCC2)cc1)c1ccc([N+](=O)[O-])o1,102.4*,52.7,5.7,-1.2,31.4,-6.9
C[C@H]1C[C@H]2[C@@H]3CCC4=CC(=O)C=C[C@]4(C)[C@@]3(F)[C@@H](O)C[C@]2(C)[C@@]1(O)C(=O)CO,1.6,-22.4,68.4*,5.9,18.4,20.2
O=S(=O)(CCNCc1cccs1)c1ccc(Cl)cc1,3.1,-2.4,15.3,7.6,8.4,-3.3
Cc1c(C2(O)CCCCC2)[nH]c2cc(C(F)(F)F)ccc12,18.3,13.0,8.5,-13.1,-56.0,-1.1
NC(c1ccccc1)c1csc(NC(=O)Nc2ccc(OC(F)(F)F)cc2)n1 (centres undefined),105.1*,x,21.7,-4.1,-0.5,-7.4
COc1ccc(CN2CNc3c(c(=O)n(C)c(=O)n3C)C2)cc1,15.0,-16.0,-14.1,3.7,16.5,8.1
O=C1C(Cl)=C(NCCCN2CCOCC2)C(=O)c2ccccc21,-48.7,98.0*,38.3,-4.3,48.7*,-2.3
Cc1nc2c(-c3ccccc3)cnn2c(N)c1-c1ccccc1,39.6,5.7,-15.1,-4.8,32.1,-65.3*
CCN(CC)c1ccc2c(Cl)c(Br)c(=O)oc2c1,104.5*,54.1,37.2,6.2,87.8*,-11.8
CN1CCc2c(sc(NC(=O)c3ccc(C(=O)c4ccccc4)cc3)c2C(N)=O)C1,-17.8,5.8,13.2,11.5,16.1,-22.2
CCN(CC)c1ccc(N)cc1,18.2,86.4*,28.1,3.2,-32.8,-15.1
CN(C)S(=O)(=O)c1cccc(-c2nn(-c3ccccc3)cc2/C=C2\SC(=S)NC2=O)c1,59.9*,-0.4,53.3*,4.5,0.0,-16.8
CCCCNc1c(-c2ccc(OC)c(SC3CCCCC3)c2)nc2cnccn12,68.2*,-1.0,20.9,-3.0,-18.7,-14.2
CC1CCCC(NC(=O)NC(=O)CCl)C1C (centres undefined),51.4*,71.1*,15.5,2.6,6.7,-8.6
CC(=O)Oc1ccc(N(C(C)=O)S(=O)(=O)c2ccc3ccccc3c2)cc1,-5.1,-2.5,-9.0,-5.3,0.2,2.8
